# Target: DLAT
# Test: pooled miR-30 sensor sort-seq; sequence = guide strand
# Details: shRNA
# Note: reference of the scale not given here.
row,Sequence,sensor-assay potency score (higher = more potent)
1,TTTGTCTTATAACTGTGTCCAT,-0.255
2,TTTTAAATCTGTTACTTCGGTT,-0.836
3,TTCTCTACTGCCAACTTCTTTG,-0.772
4,TAAGTCTCCTTCACTTAGCTTC,-0.196
5,TCTTTTTCTACAATGATACAGA,-0.772
6,TAGGTGTGATGAGTCCTGCAGG,-0.602
7,TTCTCCCATATTTACATCGATA,-1.59
8,TTGATTGCATTAATCGCTGTGC,0.199
9,TTGTCTTATAACTGTGTCCATC,-1.31
10,TTTAAATCTGTTACTTCGGTTG,-0.374
11,TTGCTGATTGGGATATCTGTGA,-0.131
12,TTTCTCTACTGCCAACTTCTTT,-1.09

# Target: DLGAP2
# Test: as above
# Details: shRNA
row,Sequence,sensor-assay potency score (higher = more potent)
1,TTGTTCGGAAACATCCCGGGAG,0.236
2,TTTACCGAGAATTTCCTCCGAG,0.34
3,TTTTTTTGAATGCTACAGCTGG,-0.304
4,TAGAACGTTTAAAACGTCCGTG,-0.169
5,TTGTATATGAGACAGCTGCTGT,-0.506
6,TCCTTGTTCGGAAACATCCCGG,-1.01
7,TTGTCTGTCGGGCAGGTCCAGG,-1.29
8,TTCAACTTCACTGAAGACGGAC,-0.0753
9,TAGCTGTGACTCCTTGTTCGGA,-0.676
10,TAGATCTCGATGCTGTCCGCGC,-0.416
11,ATAGGTGCTGTCGCTGTCCAGG,-0.97
12,TTGACGTCGTTGTTGCTCTTGG,0.201

# Target: DMBX1
# Test: as above
# Details: shRNA
row,Sequence,sensor-assay potency score (higher = more potent)
1,TTGTACATGGCGCTGAGTGAGT,-0.81
2,TTACTGTTCAGGGTAGCTGATG,-1.25
3,TGAGCCGTGAACGCTGTGCGGC,-1.33
4,TTCCTTCTGCAGGCTACGCTGC,-1.18
5,TGACTGCTCAGACAGACTCAGG,-1.97
6,TCTGGGTAGTGAGTCTTCTGGA,-0.662
7,TGAACCACACCTGCACCCGGGC,-1.56
8,TTTTACTGTTCAGGGTAGCTGA,-0.522
9,TGGGTAGTGAGTCTTCTGGAAG,-2.04
10,TTCTTCCGGAACTTGGCCCGGC,-0.414
11,TCACGCATCACCACATCTGGGT,0.0309
12,TTGAACCACACCTGCACCCGGG,-0.844

# Target: DMKN
# Test: as above
# Details: shRNA
row,Sequence,sensor-assay potency score (higher = more potent)
1,TTCCTCTCCGCTCTGCAGGGGG,-0.64
2,TTTGCAGGGGTCTTGACTGAGT,-1.13
3,TTCTGTTTGAAATCCTCCCAGA,-0.45
4,TAGTTCTGATCGGCTCTGCCTG,-0.576

# From the OligoGym collection
